L3MBTL1 block = L3MBTL1 (human) inhibition; Q9Y468; AlphaScreen L3MBTL1–H3K9me1 peptide binding; Potency, µM (titrated, usually from 57.1 µM), hits mostly inhibitors; 230,000 compounds, 0.66% hits; note: nearly all actives have a fitted effect of over 60% in size
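Read-out is AlphaScreen signal from streptavidin donor and nickel chelate acceptor beads (10 ug/mL final each) bridging L3MBTL1 (50 nM) and biotinylated K9-monomethylated H3(1-15) peptide (75 nM), after 30 min compound exposure at room temperature.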
JMJD2A Tudor inh = blocks the human JMJD2A Tudor domain | AID 504339 | AlphaScreen JMJD2A-Tudor / H3K4me3 peptide binding | Potency, µM (top dose mostly 114 µM), most hits filed as inhibitors | 390,000 compounds, 4.4% hits | O75164; note: nearly all actives have a fitted effect of over 50% in size
Sfp PPTase inh = blocks B. subtilis Sfp PPTase activity; 310,000 compounds, 3.5% hits; Potency, µM, hits mostly inhibitors; Biochemical Sfp PPTase activity, qHTS; Q9F4F7;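 note: the enzyme is Sfp with the accession as filed and its product quenches rhodamine fluorescence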
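Step 1, compound plus 15 nM Sfp-PPTase, 15 min, room temperature. Step 2, add rhodamine-CoA (5 uM) and BHQ-2-YbbR (12.5 uM). Step 3, read 525/598 nm fluorescence at 0 and 30 min.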
G9a block = G9a (human) methyltransferase inhibition; Potency, µM (top dose mostly 102 µM), usual class: inhibitors; AID 504332; 350,000 compounds, 8.8% hits; G9a H3K9 monomethylation, AlphaScreen, 2 h; note: nearly all actives have a fitted effect of over 75% in size
Target sequence (Q96KQ7 913-1193 limits assumed): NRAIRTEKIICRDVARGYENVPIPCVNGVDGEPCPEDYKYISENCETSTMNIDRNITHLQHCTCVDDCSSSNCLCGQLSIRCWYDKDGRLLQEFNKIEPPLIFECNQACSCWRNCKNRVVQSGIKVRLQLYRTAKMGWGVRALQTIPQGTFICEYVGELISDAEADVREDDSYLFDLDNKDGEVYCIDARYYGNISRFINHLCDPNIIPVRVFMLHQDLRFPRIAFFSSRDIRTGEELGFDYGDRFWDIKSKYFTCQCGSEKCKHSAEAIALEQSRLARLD
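Methyltransferase reactions run at room temperature for 2 h (20 nM enzyme, 500 nM biotin-H3K9 peptide, 20 uM SAM) after a 15 min compound preincubation; product detected by AlphaScreen beads and anti-H3K9me1 antibody.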
HP1b binding inh = HP1-beta chromodomain-methylated histone interaction inhibition; Potency, µM (series often up to 114 µM), most hits filed as inhibitors; AlphaScreen HP1-beta / biotin-H3K9me3 peptide binding; AID 540317; 390,000 compounds, 0.56% hits; note: nearly all actives have a fitted effect of over 70% in size
Target sequence (P83916 whole entry, looked up): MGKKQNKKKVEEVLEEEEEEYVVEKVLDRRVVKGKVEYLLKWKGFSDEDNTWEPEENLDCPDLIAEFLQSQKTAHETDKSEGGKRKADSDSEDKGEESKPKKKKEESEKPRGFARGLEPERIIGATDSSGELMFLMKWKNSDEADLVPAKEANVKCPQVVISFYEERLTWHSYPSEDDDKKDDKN
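Compound inhibition of the preformed complex between 50 nM HP1-beta and 50 nM biotinylated H3K9me3 peptide was read by AlphaScreen. Buffer was PBS pH 7.4 with 0.01% Tween-20. Incubations ran 30 min at room temperature, with 10 ug/mL donor/acceptor beads.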
BAZ2B block = blocks human BAZ2B; 360,000 compounds, 4.4% hits; Potency, µM (top dose mostly 114 µM), most hits filed as inhibitors; AlphaScreen BAZ2B-H3K14Ac peptide displacement; Q9UIF8; AID 504333; note: nearly all actives have a fitted effect of over 60% in size
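BAZ2B 50 nM plus b-H3(5-23)K14Ac 50 nM, PBS pH 7.4/0.01% Tween-20, 30 min RT; compound added (max 110 uM), 30 min RT; streptavidin donor/Ni-chelate acceptor beads 10 ug/mL final, 20 min dark; AlphaScreen read.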
Large screens that a line does not name were inactive; ! = not confirmed by another sample. An excerpt weighted towards active compounds, which were near 12% of everything screened. Calls come from the whole dose curve; as a rule, active = well fitted curve in the direction sought with a large enough effect; inconclusive = small, poorly fitted or top-dose-only effect, or another doubt; inactive = no such curve, though single readings can be large; an effect the other way counts as inactive or inconclusive.

O=C(NC1CCCC1)C1CC(O)CN1C(=O)Nc1ccccc1 (stereo unspecified)	none (no result: L3MBTL1 block)
COC(=O)N1C(c2ccccc2)=Cc2ccccc2C1CC(C)=O (stereo unspecified)	none (no result: L3MBTL1 block, JMJD2A Tudor inh, G9a block, HP1b binding inh, BAZ2B block)
CCOC(=O)c1cccc(NC(=O)CCn2cccc2)c1	G9a block 39.8µM, BAZ2B block inconclusive
O=C(c1ccco1)N1CCN(Cc2cc(=O)oc3cc(O)ccc23)CC1	G9a block 22µM (no result: Sfp PPTase inh)
CCC(C)n1c(=O)c2sccc2n2c(CCCC(=O)NCc3ccccc3Cl)nnc12 (stereo unspecified)	none (no result: L3MBTL1 block, Sfp PPTase inh)
COc1ccc(C(=O)Nc2nc3ccccc3s2)c(OC)c1	JMJD2A Tudor inh 20µM (no result: L3MBTL1 block)
CCN1C(=O)/C(=C/c2cn(-c3ccccc3)nc2-c2cccnc2)SC1=S	none (no result: L3MBTL1 block, Sfp PPTase inh, G9a block, BAZ2B block)
CC(=O)NC1C(O)C[C@@](O)(C(=O)O)OC1[C@@H](O)C(O)CO (stereo partly specified)	none (no result: L3MBTL1 block, JMJD2A Tudor inh, G9a block, HP1b binding inh, BAZ2B block)
CCN1CCS/C1=C/C=C/C1=[N+](CC)CCS1	JMJD2A Tudor inh inconclusive, G9a block 50µM
O=C(O)[C@H]1CN(CCCP(=O)(O)O)CCN1	none (no result: L3MBTL1 block, JMJD2A Tudor inh, G9a block, HP1b binding inh, BAZ2B block)
CC1CN(c2ccc([N+](=O)[O-])cc2C#N)CC(C)O1 (stereo unspecified)	none (no result: L3MBTL1 block)
Cc1cccnc1NC(=O)Cn1nc([N+](=O)[O-])cc1C	G9a block inconclusive
N#Cc1nc(-c2ccc(F)cc2)oc1N1CCCCC1	JMJD2A Tudor inh inconclusive, G9a block 12.6µM, HP1b binding inh inconclusive, BAZ2B block inconclusive (no result: L3MBTL1 block)
CC(C)c1ccc(Nc2nc3ccc(C(=O)c4ccccc4)cc3n3cnnc23)cc1	none (no result: L3MBTL1 block, Sfp PPTase inh)
COc1ccc(O)c(CN2CCCC(N3CCN(c4ccccc4OC)CC3)C2)c1 (stereo unspecified)	none
C#CCN1C(=O)S/C(=C\c2ccc(-c3ccc(Cl)c(C(=O)O)c3)o2)C1=O	L3MBTL1 block inconclusive, G9a block 45µM
NC(=O)c1ccc(SCC(=O)OCC(=O)NCC2CCCCC2)c([N+](=O)[O-])c1	G9a block 45µM (no result: Sfp PPTase inh)
CCOc1ccc(NCc2cccn2-c2nnc(N3CCC(C(=O)NCc4ccccc4Cl)CC3)s2)cc1	G9a block inconclusive (no result: L3MBTL1 block, Sfp PPTase inh)
CC1CCCC(NC(=O)COC(=O)c2cccs2)C1C (stereo unspecified)	none (no result: Sfp PPTase inh)
CC(=O)Nc1nonc1-c1nnc(SCC(=O)Nc2ccc(C)cc2C)n1C	none (no result: L3MBTL1 block, Sfp PPTase inh)
O=C(CCC1CCCCC1)NCc1ccc(F)cc1	none
COc1ccc(C(=O)Oc2ccc(C(=S)N3CCOCC3)cc2)cc1	JMJD2A Tudor inh inconclusive, Sfp PPTase inh 22µM, HP1b binding inh inconclusive (no result: G9a block)
Cc1cccc(NC(=S)NC2CCCCC2)n1	Sfp PPTase inh 50µM, G9a block 0.89µM
O=C(NC(=S)Nc1cccc2cc(O)ccc12)c1ccco1	G9a block 16µM, BAZ2B block inconclusive (no result: L3MBTL1 block)
CC(=O)NCc1ccc(C(=O)CSc2nnc(C3CC3)n2C2CC2)cc1	JMJD2A Tudor inh 22µM, G9a block inconclusive (no result: Sfp PPTase inh)
COc1ccc2c(c1)CC/C(=C\C=C\c1ccccc1OC)C2=O	Sfp PPTase inh 25µM, G9a block 7.9µM
COC(=O)C1=C(C)N(Cc2ccccc2)C(=NCCCCO)N[C@H]1c1ccccc1	JMJD2A Tudor inh inconclusive, G9a block 79µM!, BAZ2B block inconclusive
CCn1c(C)nc2cc(S(N)(=O)=O)ccc21	JMJD2A Tudor inh 14µM (no result: G9a block)
O=C(CNS(=O)(=O)c1ccccc1)OCC(=O)c1ccc(Br)cc1	none (no result: L3MBTL1 block)
CC(C)=CCC/C(C)=C/CNC(=O)C[C@H]1C[C@H](C(=O)N2CCCCC2)[C@@]2(C)c3[nH]c4cc(CCC(=O)N(C)C)ccc4c3CCN2C1=O	JMJD2A Tudor inh inconclusive (no result: Sfp PPTase inh, G9a block, BAZ2B block)
Cc1ccc(CCNC(=O)c2ccc(CS(=O)(=O)c3ccc(Cl)cc3)o2)cc1	none (no result: L3MBTL1 block, Sfp PPTase inh)
CCOC(=O)CC(NC(=O)c1cc2cc(Cl)ccc2oc1=O)c1ccc(C)cc1 (stereo unspecified)	none (no result: L3MBTL1 block, Sfp PPTase inh)
COc1ccccc1N1CCN(C2CCCN(Cc3ccccc3OCCO)C2)CC1 (stereo unspecified)	G9a block 79µM
COc1cccc(OC)c1-c1nn2c(-c3cc(-c4ccccc4)n[nH]3)nnc2s1	JMJD2A Tudor inh 45µM, Sfp PPTase inh inconclusive, G9a block 3.5µM, BAZ2B block 8.9µM
COC(CN1C(=O)C(=O)/C(=C(/O)c2ccccc2)C1c1ccccn1)OC (stereo unspecified)	G9a block 50µM
Cc1csc(NC(=O)C(NC(=O)c2ccccc2F)C(C)C)n1 (stereo unspecified)	none
Cn1c(N)c(C(=O)COC(=O)c2ccccn2)c(=O)n(C)c1=O	JMJD2A Tudor inh 79.4µM, G9a block 20µM, BAZ2B block 79.4µM
Cc1ccc(NS(=O)(=O)c2cccc3nsnc23)cc1[N+](=O)[O-]	G9a block 40µM (no result: L3MBTL1 block)
COc1ccc(C2CC2/C(=N/O)c2ccccc2)cc1 (stereo unspecified)	JMJD2A Tudor inh 14µM, HP1b binding inh inconclusive
c1ccc(Nc2cc(-c3ccoc3)ncn2)cc1	Sfp PPTase inh 31.6µM (no result: L3MBTL1 block, JMJD2A Tudor inh, HP1b binding inh, BAZ2B block)
CCC(=O)OCC(=O)[C@@]1(OC(=O)CC)[C@H](C)C[C@@H]2[C@@H]3[C@H]([C@@H](O)C[C@@]21C)[C@]1(C)C=CC(=O)C=C1C[C@@H]3Cl	G9a block inconclusive (no result: L3MBTL1 block, JMJD2A Tudor inh, HP1b binding inh, BAZ2B block)
O=C(Nc1nc2ccccc2s1)c1cc(-c2ccco2)nc2ccccc12	JMJD2A Tudor inh inconclusive, Sfp PPTase inh 44.7µM, G9a block inconclusive
O=S(=O)(c1ccc(C(F)(F)F)cc1)N1CCN(c2nc(-c3cccs3)nc3ccccc23)CC1	none (no result: L3MBTL1 block, Sfp PPTase inh, G9a block, BAZ2B block)
Cc1ccc(NC(=O)CSCC(=O)Nc2ncc3c(n2)CC(c2ccco2)CC3=O)cc1 (stereo unspecified)	L3MBTL1 block inconclusive, Sfp PPTase inh 14µM, G9a block inconclusive
COC(=O)C1=C(C(=O)OC)[C@@H]2N(C)c3ccc(OC)cc3[C@@]23C[C@@H](C(=O)OC)N(C(=O)c2cccs2)C3=N1	JMJD2A Tudor inh inconclusive, G9a block 40µM, HP1b binding inh inconclusive, BAZ2B block 50µM

High-throughput results: PubChem BioAssay, National Center for Advancing Translational Sciences (NCATS)
